The list is not random: actives were taken first. Their share in the collection is about 1.9%.
OPRM1-OPRD1 inv = inverse agonists of MOR-DOR heterodimerization, primary screen, cell-based, luminescence. Mu-type opioid receptor (Homo sapiens) + Delta-type opioid receptor (Homo sapiens), …. cell-based MOR-DOR heterodimer luminescence, inverse agonism. inhibition, % at 9.3 µM. 0.21% of 340,000 active; in the data active means inhibition above about 22%, passing the limit was not always enough;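 further: 0% = cells with DMSO and 100% = wells without cells with DMSO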
Target sequence (P35372 whole entry, looked up): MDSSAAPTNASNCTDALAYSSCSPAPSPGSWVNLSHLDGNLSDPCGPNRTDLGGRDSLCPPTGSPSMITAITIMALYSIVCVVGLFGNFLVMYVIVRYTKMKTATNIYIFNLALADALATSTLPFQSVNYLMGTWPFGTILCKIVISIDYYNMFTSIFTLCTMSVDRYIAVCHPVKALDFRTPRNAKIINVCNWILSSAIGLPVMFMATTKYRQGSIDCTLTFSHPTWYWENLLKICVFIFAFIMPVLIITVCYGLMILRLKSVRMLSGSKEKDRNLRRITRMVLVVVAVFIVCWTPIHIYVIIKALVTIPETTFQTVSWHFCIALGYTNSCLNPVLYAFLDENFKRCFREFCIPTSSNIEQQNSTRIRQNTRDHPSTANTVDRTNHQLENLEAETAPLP
Target sequence (P41143 whole entry, looked up): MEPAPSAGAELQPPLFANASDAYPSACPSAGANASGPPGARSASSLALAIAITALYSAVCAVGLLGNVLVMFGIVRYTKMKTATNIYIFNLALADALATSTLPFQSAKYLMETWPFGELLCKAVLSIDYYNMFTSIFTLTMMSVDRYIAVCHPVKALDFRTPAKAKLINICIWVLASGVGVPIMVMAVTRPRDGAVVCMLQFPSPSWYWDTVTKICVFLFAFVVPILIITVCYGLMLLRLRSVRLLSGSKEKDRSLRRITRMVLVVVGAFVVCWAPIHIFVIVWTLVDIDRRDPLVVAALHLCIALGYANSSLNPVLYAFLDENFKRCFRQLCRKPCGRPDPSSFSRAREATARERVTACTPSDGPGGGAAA
MsrA act = bovine MsrA enzyme activators, primary screen, biochemical, absorbance, HTS | 0.3% of 360,000 active | activation, % at 10.6 µM | purified bovine MsrA, absorbance read-out; in the data active means activation above about 7.5%;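 further: 0% = vehicle and 100% = reference activator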
HTR5A inv ag = HTR5A inverse agonists in luminescence cell assay, primary screen, counter-screen for OPRM1-OPRD1 heterodimer inverse agonist project, full-deck HTS; 5-hydroxytryptamine receptor 5A (Homo sapiens), P47898; HTR5A cell line, inverse agonism; inhibition, % at 9.3 µM; 0.083% of 340,000 active; AID 504634, 2011; in the data active means inhibition mostly above about 23%, no sharp cut-off; inactive means mostly below about 18%;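 further: 0% = cells with DMSO and 100% = no-cell wells with DMSO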
HTR5A ag = HTR5A agonists in luminescence cell assay, primary screen, counter-screen for OPRM1-OPRD1 heterodimer agonist project, full-deck HTS; cell-based; activation, % at 9.3 µM; 0.61% of 340,000 active; AID 504692, 2011; in the data active means activation mostly above about 9.5%, no sharp cut-off; inactive means mostly below about 7.6%;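 further: 0% = cells with vehicle only and 100% = reference agonist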
OPRM1-OPRD1 ag = agonists of OPRM1-OPRD1 heterodimerization, primary screen, cell-based, luminescence; AID 504326, 2011; 0.3% of 340,000 active; cells; activation, % at 9.3 µM; Mu-type opioid receptor (Homo sapiens) + Delta-type opioid receptor (Homo sapiens), …;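 further: 0% = vehicle-treated cells and 100% = reference agonist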
MsrA inh = bovine MsrA enzyme inhibitors, primary screen, biochemical, absorbance, HTS | Methionine sulfoxide reductase A (Bos taurus) | purified bovine MsrA, absorbance read-out | inhibition, % at 15.5 µM | 0.75% of 360,000 active | AID 651718, 2012; in the data active means inhibition above about 4.5%;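 further: 0% = vehicle wells with enzyme and 100% = reference inhibitor wells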
OPRM1-D1 ag cf = agonists of MOR-DOR heterodimerization, confirmation, cell-based, luminescence | AID 504904, 2011 | shares compounds with OPRM1-OPRD1 ag | activation, % at 9.3 µM | cells, luminescence complementation | 45% of 830 active;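 further: 0% = vehicle-treated cells and 100% = reference agonist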
HTR5A ag counter = HTR5A agonists in cells, counter-screen for OPRM1-OPRD1 heterodimer agonist project, cell-based, luminescence. shares compounds with OPRM1-OPRD1 ag. HTR5A agonist counterscreen. activation, % at 9.3 µM. 8% of 830 active; in the data active means activation above about 17%;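 further: 0% = vehicle-treated cells and 100% = reference agonist response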
Active calls of the source: *. Unless noted, no stated cut-off is given here; in the data, active means activation above about 18%; inactive means the rest.

How did Cc1ccc(C2(O)CN(c3ccccc3C)C3=[N+]2CCS3)cc1 (stereo not given) do in these assays?
OPRM1-OPRD1 inv: inactive; MsrA act: 0; HTR5A inv ag: 12; HTR5A ag: 5; OPRM1-OPRD1 ag: 349*; MsrA inh: 2; OPRM1-D1 ag cf: 373*; HTR5A ag counter: 1

How did CN1CCC(CC(C(=O)N2CCCC2)(c2ccccc2)c2ccccc2)C1 (stereo not given) do in these assays?
OPRM1-OPRD1 inv: -307; MsrA act: 1; HTR5A inv ag: 1; HTR5A ag: 0; OPRM1-OPRD1 ag: 63*; MsrA inh: 0; OPRM1-D1 ag cf: 4; HTR5A ag counter: -1

What do the screens show for `Cc1cc(NN)nc(NS(=O)(=O)c2ccccc2)n1`?
MsrA act: 0; MsrA inh: 1

How did Cc1c2cnn(CC(=O)Nc3c(F)c(F)cc(F)c3F)c(=O)c2c(C)n1Cc1ccccc1F do in these assays?
OPRM1-OPRD1 inv: -178; MsrA act: -3; HTR5A inv ag: -14; HTR5A ag: 5; OPRM1-OPRD1 ag: 35*; MsrA inh: -1; OPRM1-D1 ag cf: 34*; HTR5A ag counter: 31*

What do the screens show for `Cc1ccc(C2(O)CN(c3ccccc3)C3=[N+]2CCS3)cc1` (stereo not given)?
OPRM1-OPRD1 inv: -391; MsrA act: -7; HTR5A inv ag: -5; HTR5A ag: 2; OPRM1-OPRD1 ag: 77*; MsrA inh: 0; OPRM1-D1 ag cf: 194*; HTR5A ag counter: 1

How did S=C(NCCc1ccccc1)N1CCN(C23CC4CC(CC(C4)C2)C3)CC1 do in these assays?
OPRM1-OPRD1 inv: -96; MsrA act: -6; HTR5A inv ag: 7; HTR5A ag: -3; OPRM1-OPRD1 ag: 20*; MsrA inh: 0; OPRM1-D1 ag cf: 10; HTR5A ag counter: 1

Results for CCOC(=O)c1c(C)[nH]c(C(=O)N/N=C/c2ccc(Br)cc2)c1C ?
OPRM1-OPRD1 inv: 1; MsrA act: -2; HTR5A inv ag: -1; HTR5A ag: 9; OPRM1-OPRD1 ag: 0; MsrA inh: 2

Results for CCN(c1ccc(OC)cc1)S(=O)(=O)c1cc(-c2cc(C)no2)ccc1C(C)C ?
OPRM1-OPRD1 inv: -18; MsrA act: 0; HTR5A inv ag: 6; HTR5A ag: -1; OPRM1-OPRD1 ag: 3; MsrA inh: 1

What do the screens show for `COc1ccc2c(c1)c(N=NC(N)=S)c(O)n2CC(=O)c1ccccc1`?
OPRM1-OPRD1 inv: -110; MsrA act: 0; HTR5A inv ag: -29; HTR5A ag: 7; OPRM1-OPRD1 ag: 19*; MsrA inh: -1; OPRM1-D1 ag cf: 15; HTR5A ag counter: 8

How did O=C(N/N=C/c1ccc(-c2ccc(S(=O)(=O)Nc3ncccn3)cc2)o1)c1cc2ccccc2cc1O do in these assays?
OPRM1-OPRD1 inv: 16; MsrA act: -4; HTR5A inv ag: 21; HTR5A ag: -6; OPRM1-OPRD1 ag: -3; MsrA inh: 4

How did COC(=O)C1=C(C)N(CCCC(=O)O)C(=O)NC1c1ccccc1OS(=O)(=O)c1ccc([N+](=O)[O-])cc1 (stereo not given) do in these assays?
OPRM1-OPRD1 inv: -300; MsrA act: -8; HTR5A inv ag: 0; HTR5A ag: 0; OPRM1-OPRD1 ag: 51*; MsrA inh: 0; OPRM1-D1 ag cf: 46*; HTR5A ag counter: 2

How did Cc1cc(C)cc(NC(=O)Cn2nnc(C(=O)NCc3ccccc3Cl)c2N)c1 do in these assays?
OPRM1-OPRD1 inv: -136; MsrA act: 0; HTR5A inv ag: -8; HTR5A ag: 10; OPRM1-OPRD1 ag: 25*; MsrA inh: -1; OPRM1-D1 ag cf: 12; HTR5A ag counter: -2

Results for COc1cccc(-c2ncn(CCc3ccccc3OC)c2CC(C)C)c1 ?
MsrA inh: 0

What do the screens show for `CCCC(=O)N1CCOCC1c1cc(C(=O)NCc2ccccc2)no1` (stereo not given)?
MsrA act: -2; MsrA inh: -1

How did COc1cc(Br)cc(/C=N/NC(=O)Cc2ccc(C(F)(F)F)cc2[N+](=O)[O-])c1O do in these assays?
OPRM1-OPRD1 inv: -96; MsrA act: 0; HTR5A inv ag: -36; HTR5A ag: 4; OPRM1-OPRD1 ag: 18*; MsrA inh: 0; OPRM1-D1 ag cf: 42*; HTR5A ag counter: 2

Results for COC(=O)c1ccc2nc(-c3ccc(Cl)cc3)c(Cc3ccccc3)n2c1 ?
MsrA inh: -1

How did Cc1ccc2nc(Cl)c3cc(C(=O)N(CCN(C)C)Cc4ccco4)sc3c2c1 do in these assays?
OPRM1-OPRD1 inv: -156; MsrA act: -1; HTR5A inv ag: 3; HTR5A ag: -1; OPRM1-OPRD1 ag: 32*; MsrA inh: -1; OPRM1-D1 ag cf: 1; HTR5A ag counter: 3

Results for COc1ccc(/C=C/C(=O)Nc2ccc(OC)nc2)cc1 ?
OPRM1-OPRD1 inv: -27; MsrA act: -5; HTR5A inv ag: -11; HTR5A ag: 4; OPRM1-OPRD1 ag: 4; MsrA inh: 5

How did COc1ccc(C2Nc3ccccc3C(=O)N2Cc2ccccc2)cc1CSc1ccccn1 (stereo not given) do in these assays?
OPRM1-OPRD1 inv: -188; MsrA act: 1; HTR5A inv ag: -2; HTR5A ag: 0; OPRM1-OPRD1 ag: 35*; MsrA inh: 2; OPRM1-D1 ag cf: 1; HTR5A ag counter: 4

What do the screens show for `S=C(SCc1cc(Cl)cc2c1OCOC2)N1CCSCC1`?
MsrA inh: 3

Results for CCOC(=O)C1(Cc2ccccc2)CCN(Cc2cn[nH]c2-c2ccccc2)CC1 ?
OPRM1-OPRD1 inv: -260; MsrA act: -1; HTR5A inv ag: -3; HTR5A ag: 5; OPRM1-OPRD1 ag: 36*; MsrA inh: -2; OPRM1-D1 ag cf: 1; HTR5A ag counter: 23*

Source: PubChem BioAssay (The Scripps Research Institute Molecular Screening Center)
